The nature of assay [1]: Cell Viability - HUV-EC-C (AID 542). Also: nearly all actives have a fitted effect of over 35% in size. Also: potency is read from the fitted curve at half-maximal effect. Summed up:
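HUV-EC-C normal human vascular endothelial cells, 1000 cells/well, pre-incubated 5 hr at 37 °C, then exposed to compounds for 40 hr at 37 °C in complete medium. Viability measured as intracellular ATP by CellTiter-Glo luminescence; AC50 from Hill fits.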

A short description of assay [2]: Cellular Toxicity (caspase-3) SHSY5Y (AID 657). The method in brief: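 SH-SY5Y human neuroblastoma cells, 1500/well, exposed to compound for 16 hours at 37 °C in complete medium. Caspase-3/7 activity read by Caspase-Glo luminescence after 1 hr at room temperature, normalized to DMSO and 10 uM staurosporine; AC50 from Hill fit.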
Assay [3] is described as follows: Cell Viability - LYMP2-001 (AID 921). Also: nearly all actives have a fitted effect of over 70% in size. Also: potency is read from the fitted curve at half-maximal effect. The method in brief:
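Human lymphoblastoid LYMP2-001 cells, 2500 per well, in complete medium, treated 24 h at 37 C. Viability from cellular ATP by CellTiter-Glo luminescence; AC50 from Hill-equation fits of qHTS concentration-response.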

Assay [4] in a line: Cell Viability - LYMP1-002 - Assay at 16 hr (AID 948). Also: potency is read from the fitted curve at half-maximal effect. Summed up: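 LYMP1-002 human lymphoblastoid cells, 2500/well, were treated with compounds for 16 hr at 37 C in complete medium. Viability was read as intracellular ATP by CellTiter-Glo luminescence, and AC50 was derived from a Hill fit to concentration-response data.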
The nature of assay [5]: MultiTox-Fluor Cytotoxicity Assay - LYMP1-003 - Dead Cells (AID 961). Also: nearly all actives have a fitted effect of over 70% in size. Also: potency is read from the fitted curve at half-maximal effect. Summed up: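 LYMP1-003 lymphoblastoid, 2500 cells/well, 5 hr settle then 16 hr cpd at 37 C; MultiTox-Fluor reagent 60 min RT; Ex/Em 485/520 dead-cell signal; norm. DMSO = 0%, 15 uM tetraoctylammonium bromide = 100%; Hill AC50.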
Assay [6] can be described thus: Cell Viability - LYMP1-003 - Assay at 40 hr (AID 964). Also: nearly all actives have a fitted effect of over 60% in size. Also: potency is read from the fitted curve at half-maximal effect. The method in brief: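 Human lymphoblastoid LYMP1-003 cells, 2500/well in complete medium, rested 5 hr at 37 C, then exposed to compounds for 40 hr at 37 C. Viability read as intracellular ATP by CellTiter-Glo luminescence; AC50 from Hill fits of concentration-response data.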
A short description of assay [7]: Cell Viability - LYMP2-005 (AID 967). Also: potency is read from the fitted curve at half-maximal effect. Summed up: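 Human lymphoblastoid LYMP2-005 cells, 2,500 per well in complete medium, rested 5 h at 37C then compound-treated 24 h at 37C. Intracellular ATP read by CellTiter-Glo luminescence after 30 min at room temperature; AC50 from Hill-equation fits of concentration-response data.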
Assay [8] is described as follows: Cell Viability - LYMP2-009 (AID 968). Also: nearly all actives have a fitted effect of over 55% in size. Also: potency is read from the fitted curve at half-maximal effect.
Assay [9] can be described thus: Cell Viability - LYMP2-011 (AID 969). Also: nearly all actives have a fitted effect of over 60% in size. Also: potency is read from the fitted curve at half-maximal effect. The method in brief: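 Human lymphoblastoid cells (2500/well) were plated in complete medium, preincubated 5 hr at 37 C, then exposed to compounds for 24 hr at 37 C. Intracellular ATP was read by CellTiter-Glo luminescence, and AC50 came from Hill-equation concentration-response fits.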
Assay [10] in a line: Cell Viability - LYMP2-017 (AID 972). Also: nearly all actives have a fitted effect of over 55% in size. Also: potency is read from the fitted curve at half-maximal effect. Summed up:
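Human lymphoblastoid cells (2500/well) were seeded in complete medium, held 5 hr at 37 C, then exposed to compounds for 24 hr at 37 C. Intracellular ATP was read by CellTiter-Glo luminescence after 30 min at room temperature, with AC50 values from Hill-equation fits.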

Assay [11] is described as follows: Cell Viability - LYMP2-021 (AID 974).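 Also: compound exposure lasts 24 hours at 37 °C; nearly all actives have a fitted effect of over 55% in size.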 Also: potency is read from the fitted curve at half-maximal effect. Summed up: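 Human lymphoblastoid cells (2500/well) were preincubated 5 hr at 37 C, then exposed to compounds for 24 hr at 37 C in complete medium. Intracellular ATP was read by CellTiter-Glo luminescence; AC50 came from Hill-equation fits of concentration-response data.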
Assay [12] can be described thus: Cell Viability - LYMP2-023 (AID 975). Also: nearly all actives have a fitted effect of over 55% in size. Also: potency is read from the fitted curve at half-maximal effect. Summed up: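 Human lymphoblastoid cells (2500/well) were preincubated 5 hr at 37 C, then exposed to compounds for 24 hr at 37 C in complete medium. Cellular ATP was read by CellTiter-Glo luminescence, and AC50 came from Hill-equation fits.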
The nature of assay [13]: Cell Viability - LYMP2-025 (AID 976). Also: potency is read from the fitted curve at half-maximal effect. The method in brief:
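Human lymphoblastoid LYMP2-025 cells (2500/well) were pre-incubated 5 hr at 37 C, then treated with compounds for 24 hr at 37 C in complete medium. Viability was read as intracellular ATP by CellTiter-Glo luminescence; AC50 from Hill fits.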

Assay [14] can be described thus: Cell Viability - LYMP2-007 (AID 979).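 Also: cells exposed to compound for 24 h before reading; nearly all actives have a fitted effect of over 60% in size.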 Also: potency is read from the fitted curve at half-maximal effect. The method in brief:
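Human lymphoblastoid cells (2500/well) were plated in complete medium, incubated 5 hr at 37 C, then exposed to compounds for 24 hr at 37 C. Intracellular ATP was read by CellTiter-Glo luminescence after 30 min at room temperature; AC50 from Hill fits.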

Assay [15] in a line: Cell Viability - LYMP2-012 (AID 982). Also: potency is read from the fitted curve at half-maximal effect.
Assay [16] is described as follows: Cell Viability - LYMP1-002 - Assay at 24 hr (AID 993). Also: potency is read from the fitted curve at half-maximal effect. The method in brief:
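Human lymphoblastoid LYMP1-002 cells, 2500/well in complete medium, were treated with compounds for 24 h at 37 C; intracellular ATP was read by CellTiter-Glo luminescence. AC50 values came from Hill-equation fits of qHTS concentration-response data.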

Assay [17] can be described thus: Cell Viability - LYMP1-002 - Assay at 40 hr (AID 994). Also: nearly all actives have a fitted effect of over 60% in size. Also: potency is read from the fitted curve at half-maximal effect. The method in brief: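 Human lymphoblastoid cells, 2500/well in complete medium, were preincubated 5 hr at 37 C, then exposed to compounds for 40 hr at 37 C. Intracellular ATP was read by CellTiter-Glo luminescence after 30 min at room temperature; AC50 from Hill-equation fits.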
Assay [18] is described as follows: qHTS assay for small molecule disruptors of the mitochondrial membrane potential - 5 hr assay (AID 651755; calls by dose curve; also: nearly all actives have a fitted effect of over 40% in size; also: potency is read from the fitted curve at half-maximal effect). Summed up: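 HepG2 cells, attached overnight at 37C, were exposed to compound or DMSO for 5 hr at 37C, 5% CO2. Mito-MPS dye was then added for 30 min, and fluorescence read at 490/535 nm (monomers) and 540/590 nm (aggregates).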
The nature of assay [19]: qHTS assay for environmental chemicals that activate the Aryl hydrocarbon Receptor (AhR) signaling pathway (AID 651777). Also: nearly all actives have a fitted effect of over 15% in size. Also: potency is read from the fitted curve at half-maximal effect. As to activation: % of control where 0% means no effect. As to conditions: 1A2-DRE human hepatoma cells, luciferase, 24 h; activation: stronger effect = higher value. The method in brief:
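AhR activation is scored as a rise in luciferase from a stable DRE–CYP1A2 promoter construct in human hepatoma cells. Treatment lasts 24 hr at 37 C; detection uses One-Glo after 30 min at room temperature.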

Assay [20] is described as follows: qHTS assay for small molecule agonists of the antioxidant response element (ARE) signaling pathway measured by Nrf2-dependant transcriptional activity (AID 720636; active = well fitted curve in the direction sought with a large enough effect in the repeat runs; an effect the other way counts as inactive or inconclusive; also: potency is read from the fitted curve at half-maximal effect;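 as to activation: HepG2 cells with an ARE-driven luciferase reporter; % of control where 0% means no effect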). The method in brief: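 First, ARE-luc HepG2 cells attached for 6 hr at 37 C in 1% dialyzed FBS medium. Next, compound or DMSO was added and incubated 16 hr. Finally, ONE-Glo reagent was added and luminescence measured after 30 min.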

Where “and” joins values, the source holds several entries; their conditions need not be identical. Identical values can stand only once. Results filed as inconclusive are left out. The source holds several records for some structures; these can differ, active in one and inactive in another. Calls of active or inactive are those of the source. Unless noted, calls follow the shape of the dose curve; as a rule, active = well fitted curve in the direction sought with a large enough effect; inconclusive = small, poorly fitted or top-dose-only effect, or another doubt; inactive = no such curve, though single readings can be large; an effect the other way counts as inactive or inconclusive.

In the case of `FC(F)(F)c1ccc(Cl)cc1`, the Potency result in [1], in assay [2], in assay [3], in [4], in assay [5] and in assay [6] was “inactive” throughout. Moreover, the Potency entry in assay [7], in [8], in assay [9], in assay [10], in assay [11] and in assay [12] was “inactive” each time. Moreover, the Potency entry in assay [13], in assay [14], in assay [15], in [16], in assay [17] and in assay [18] was “inactive” in each case. Further, the Potency result in assay [20] is “inactive”. For the same molecule, the activation in assay [19] is 0.0226% (inactive) and 0.781% (inactive).
Regarding `Nc1ccccc1C(=O)OCCc1ccccc1`, the Potency entry in assay [1], in assay [2], in [3], in assay [4], in [5] and in [6] was “inactive” throughout. Further, the Potency entry in [7], in assay [8], in assay [9], in assay [10], in [11] and in assay [12] was “inactive” in each case. The Potency entry in assay [13], in assay [14], in [15], in assay [16], in assay [17] and in [18] was “inactive” in each case.
Take `CN(C)c1ccc(N=O)cc1`: the Potency result in [1] and in assay [2] was “inactive” throughout. Besides, the Potency in assay [3] was 0.631 µM (active); in [4], 7.94 µM (active); in [5], 3.98 µM (active); in assay [6] it was 3.98 µM (active); in assay [7] it was 0.794 µM (active); in [8], 1 µM (active). Moreover, the Potency in [9] was 2 µM (active); in [10], 1 µM (active); in assay [11], 0.794 µM (active); in assay [12], 1.26 µM (active); in assay [13], 2.51 µM (active); in assay [14], 794 nM (active). Also, the Potency in assay [15] was 0.631 µM (active); in [16] it was 3.98 µM (active); in assay [17] it was 6.31 µM (active); in [19], 70.8 µM (active); in assay [20] it was 26.6 µM (active).
Take `CC(C)CC(C)Nc1ccc(Nc2ccccc2)cc1` (stereo unspecified): the Potency in assay [1] is 25.1 µM (active); in assay [3], 15.8 µM (active); in [4], 50.1 µM (active); in [5], 50.1 µM (active); in assay [6], 31.6 µM (active); in assay [7], 31.6 µM (active). The Potency in [9] was 50.1 µM (active); in assay [10], 50.1 µM (active); in assay [11] it was 50.1 µM (active); in [12], 50.1 µM (active); in assay [14], 39800 nM (active); in [15] it was 39.8 µM (active). Also, the Potency is 39.8 µM (active) in assay [16] and 31.6 µM (active) in assay [17]. Also, the Potency result in assay [2] was “inactive”. Besides, in [19], the activation was 10.8% (inactive).
For `O=C1C2(Cl)C3(Cl)C4(Cl)C(Cl)(Cl)C5(Cl)C3(Cl)C1(Cl)C5(Cl)C24Cl` (stereo unspecified), the Potency in [1] is 31.6 µM (active) and 63.1 µM (active); in assay [3], “inactive and 39.8 µM (active)”; in assay [4] it was 39.8 µM (active); in [5], 31.6 µM (active) and 39.8 µM (active); in assay [6], 25.1 µM (active) and 50.1 µM (active); in assay [7] it was 39.8 µM (active). Further, the Potency in [8] was 50.1 µM (active); in assay [9], 63.1 µM (active); in assay [10] it was 50.1 µM (active); in assay [12] it was 50.1 µM (active); in assay [14], 39.8 µM (active) and 50.1 µM (active); in [16], 31.6 µM (active) and 79.4 µM (active). Also, the Potency in assay [17] was 25.1 µM (active) and 50.1 µM (active); in assay [18] it was 4.22 µM (active) and 9.44 µM (active). The Potency result in assay [2], in [15] and in assay [20] was “inactive” each time. The activation in assay [19] is 0.0088% (inactive) and 4.7% (inactive).

For the origin of these results see PubChem BioAssay (NCATS).
